Compound activity (PubChem BioAssay)
BCLXL inh = Bcl-xL (human) inhibition; Q07817; GST-Bcl-xL / FITC-Bim BH3 peptide fluorescence polarization; inhibition, % at 10.9 µM; actives 0.7% (n = 320,000);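 active = inhibition above the mean of all tested compounds plus 3 SD, cutoff set per campaign, cut at about 30% in these data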;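 note: 0% = DMSO wells and 100% = unlabeled Bim-BH3 peptide competitor; inhibitors lower millipolarization by displacing the labeled peptide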
MCL1-BIM inh = MCL1-BIM-BH3 interaction inhibition (human); actives 0.68% (n = 320,000); Q07820; GST-MCL1 / FITC-Bim-BH3 fluorescence polarization; inhibition, % at 10.9 µM;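 active = inhibition above the mean inhibition of all tested compounds plus 3 SD, set per campaign, cut at about 40% in these data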;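 note: 0% = DMSO wells and 100% = unlabeled Bim-BH3 peptide control; higher means more loss of mP so more displacement of Bim peptide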
Keap1 Nrf2 FP = inhibitors of human Keap1-Nrf2 protein-protein interaction; Q14145; Keap1 Kelch-Nrf2 peptide fluorescence polarization, 1536-well; inhibition, % at 9.4 µM; actives 0.15% (n = 340,000); in the data active = inhibition above about 12%;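 note: human Keap1 Kelch domain with fluorescein labeled Nrf2 9mer peptide probe; 0% = neutral control wells and 100% = peptide positive control; higher means more block of Keap1 binding to Nrf2 peptide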
GLD-1 RNA inh = GLD-1-TGE RNA interaction inhibition (C. elegans) | Q17339 | purified GLD-1 + fluorescein TGE RNA, fluorescence polarization | inhibition, % at 5.96 µM | actives 0.44% (n = 320,000) | AID 2280;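 active = percent inhibition above a per-plate cutoff, the plate mean of test compounds plus 3 SD, cut at about 30% in these data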;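 note: 0% = DMSO wells with GLD-1 and probe and 100% = wells lacking GLD-1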
Target sequence (Q17339 whole entry, looked up): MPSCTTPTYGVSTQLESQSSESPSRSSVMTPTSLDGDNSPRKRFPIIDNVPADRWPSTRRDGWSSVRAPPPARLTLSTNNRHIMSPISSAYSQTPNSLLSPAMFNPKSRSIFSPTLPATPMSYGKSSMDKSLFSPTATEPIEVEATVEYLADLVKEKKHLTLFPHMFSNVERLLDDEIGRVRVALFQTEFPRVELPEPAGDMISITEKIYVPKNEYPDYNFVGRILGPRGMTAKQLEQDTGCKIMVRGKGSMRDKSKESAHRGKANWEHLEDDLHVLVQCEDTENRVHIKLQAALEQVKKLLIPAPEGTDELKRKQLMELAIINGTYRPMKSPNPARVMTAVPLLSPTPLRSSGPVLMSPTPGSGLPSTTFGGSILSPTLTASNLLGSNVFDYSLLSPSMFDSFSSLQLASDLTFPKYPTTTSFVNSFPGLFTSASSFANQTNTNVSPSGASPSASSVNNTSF
C-LANA FP = blocks KSHV LANA C-terminal domain binding to DNA. MBP-C-LANA/FAM-LBS DNA binding, fluorescence polarization. inhibition, % at 9 µM. actives 0.078% (n = 340,000);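 active = highest replicate inhibition at or above 60% at 9 µM, even if other replicates fall short; inactive = all replicates below 60% inhibition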;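 note: 0% = neutral control wells and 100% = 4 µM acridine orange control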
eLon inh = inhibits E. coli Lon protease; P0A9M0; purified E. coli Lon protease, fluorescence polarization; inhibition, % at 7.94 µM; actives 0.42% (n = 360,000); AID 602123; in the data active = inhibition above about 13%, passing the limit was not always enough;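 note: 0% = enzyme with probe and DMSO and 100% = no enzyme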
An asterisk follows results filed as active. Compounds with a hit are over-represented: about 1.3% of the library has one in this group of screens.

Results for O=C(O)CN1C(=O)/C(=C2\C(=O)N(Cc3ccccc3Cl)c3ccccc32)SC1=S ?
BCLXL inh: 11; MCL1-BIM inh: 19; Keap1 Nrf2 FP: 2; GLD-1 RNA inh: 0; C-LANA FP: 2; eLon inh: -6

How did COc1ccc(NC(=O)CSc2nc3c(c(-c4cccs4)c2C#N)CN(C)CC3)cc1OC do in these assays?
BCLXL inh: 42*; MCL1-BIM inh: 30; Keap1 Nrf2 FP: -1; GLD-1 RNA inh: 18; C-LANA FP: 7; eLon inh: 8

Results for COCCn1c(C)cc(/C=C2/NC(=O)N(c3cccc(Cl)c3)C2=O)c1C ?
BCLXL inh: 15; MCL1-BIM inh: 8; Keap1 Nrf2 FP: -7; GLD-1 RNA inh: 2; C-LANA FP: 1; eLon inh: -3

What do the screens show for `CCOc1cc(N2CCOCC2)c(OCC)cc1NC(C)C(=O)N1CCN(CC)CC1` (stereo unspecified)?
Keap1 Nrf2 FP: 3; C-LANA FP: -1; eLon inh: -5

What do the screens show for `CCCCCn1c(=O)c(C(=O)c2ccccc2)nc2ccccc21`?
BCLXL inh: 8; MCL1-BIM inh: 10; Keap1 Nrf2 FP: -2; GLD-1 RNA inh: 7; C-LANA FP: 1; eLon inh: -11

Results for c1ccc2nc(N3CCCC3)c(N3CCCC3)nc2c1 ?
BCLXL inh: 39*; MCL1-BIM inh: 44*; Keap1 Nrf2 FP: 1; GLD-1 RNA inh: 22; C-LANA FP: -1; eLon inh: -1

How did CCN(CC)C(=O)CSc1nc(C)cc(C)n1 do in these assays?
BCLXL inh: 13; MCL1-BIM inh: 14; Keap1 Nrf2 FP: -7; GLD-1 RNA inh: 10; C-LANA FP: -1; eLon inh: 6

Results for COC(=O)c1cc2c(=O)n3ccccc3nc2n(Cc2cccnc2)c1=N ?
BCLXL inh: 6; MCL1-BIM inh: 10; GLD-1 RNA inh: 3

What do the screens show for `CCOC(=O)C(=O)C1=CN(Cc2ccccc2)C=C(C#N)C1`?
BCLXL inh: 43*; MCL1-BIM inh: 47*; Keap1 Nrf2 FP: -4; GLD-1 RNA inh: 25; C-LANA FP: 3; eLon inh: 7

How did CCOc1ccc(C2C=C(c3ccc(C)cc3)Nc3ncnn32)cc1 (stereo unspecified) do in these assays?
BCLXL inh: 47*; MCL1-BIM inh: 41*; GLD-1 RNA inh: 26

How did CN(C)S(=O)(=O)c1cc(NC(=O)CN2CCc3ccccc32)ccc1Cl do in these assays?
BCLXL inh: 45*; MCL1-BIM inh: 45*; Keap1 Nrf2 FP: -6; GLD-1 RNA inh: 24; C-LANA FP: 3; eLon inh: 6

Results for CN1c2ccccc2N(C)C1(C)c1cccc2ccccc12 ?
BCLXL inh: 43*; MCL1-BIM inh: 27; Keap1 Nrf2 FP: 1; GLD-1 RNA inh: 27; C-LANA FP: 1; eLon inh: -5

Results for CC1CN(C(=S)Nc2ccc(SC(F)F)cc2)CC(C)O1 (stereo unspecified) ?
BCLXL inh: 0; MCL1-BIM inh: 6; Keap1 Nrf2 FP: 2; GLD-1 RNA inh: 3; C-LANA FP: 2; eLon inh: 8

What do the screens show for `CNS(=O)(=O)c1cc2c3c(cccc3c1)C(=O)NC2=O`?
BCLXL inh: 32*; MCL1-BIM inh: 21; Keap1 Nrf2 FP: 3; GLD-1 RNA inh: 2; C-LANA FP: 3; eLon inh: -4

Results for O=C(COC(=O)Cc1ccccc1F)NCc1ccccc1Cl ?
eLon inh: -8

How did Cc1ccc(S(=O)(=O)NC(C(=O)Oc2ccc3c(C(F)(F)F)cc(=O)oc3c2)c2ccccc2)cc1 (stereo unspecified) do in these assays?
BCLXL inh: 45*; MCL1-BIM inh: 42*; Keap1 Nrf2 FP: -4; GLD-1 RNA inh: 47*; C-LANA FP: 0; eLon inh: -2

How did O=C1C(Cl)=C(Nc2ccc3cn[nH]c3c2)C(=O)c2ccccc21 do in these assays?
BCLXL inh: 33*; MCL1-BIM inh: 33; Keap1 Nrf2 FP: 4; GLD-1 RNA inh: 1; C-LANA FP: -2; eLon inh: 11

What do the screens show for `CC1(OC(=O)C2CCCC2)C(=O)C=C2C=C3CCCCN3C=C2C1=O` (stereo unspecified)?
BCLXL inh: 32*; MCL1-BIM inh: 47*; Keap1 Nrf2 FP: -6; GLD-1 RNA inh: 18; C-LANA FP: 7; eLon inh: 22

What do the screens show for `CCN1CCN(c2nc3c(C)cccn3c(=O)c2/C=C(\C#N)S(=O)(=O)c2ccc(C)cc2)CC1`?
BCLXL inh: 52*; MCL1-BIM inh: 48*; Keap1 Nrf2 FP: -4; GLD-1 RNA inh: 18; C-LANA FP: -1; eLon inh: -10

Results for C=CCN1C=C2C(=O)C(C)(OC(=O)c3ccco3)C(=O)C(C=C)=C2C=C1C1CC1 (stereo unspecified) ?
BCLXL inh: 32*; MCL1-BIM inh: 32; GLD-1 RNA inh: 20

What do the screens show for `Cc1ccc(NC(=O)CN2C(=O)NC3(CCCC3)C2=O)cc1S(=O)(=O)N1CCCCC1`?
BCLXL inh: 6; MCL1-BIM inh: 0; Keap1 Nrf2 FP: -3; GLD-1 RNA inh: -1; C-LANA FP: 1; eLon inh: -6

How did CC(=O)Nc1ccc(/C=N/OCC(=O)Nc2ccc(C)cc2)cc1 do in these assays?
BCLXL inh: 10; MCL1-BIM inh: 4; Keap1 Nrf2 FP: -5; GLD-1 RNA inh: 3; C-LANA FP: 1; eLon inh: -5

Results for Cc1ccc(C)c(NC(=O)CN(C)C(=O)c2ccc(Cl)nc2)c1 ?
BCLXL inh: -10; MCL1-BIM inh: -19; Keap1 Nrf2 FP: 1; GLD-1 RNA inh: -1; C-LANA FP: 0; eLon inh: 9

How did O=C(O)c1cc(O)c2c(c1)[C@@H]([C@H]1c3cc(C(=O)O)cc(O)c3C(=O)c3c(O[C@@H]4O[C@H](CO)[C@@H](O)[C@H](O)[C@H]4O)cccc31)c1cccc(OC3O[C@H](CO)[C@@H](O)[C@H](O)[C@H]3O)c1C2=O (stereo partly specified) do in these assays?
BCLXL inh: 97*; MCL1-BIM inh: 114*; Keap1 Nrf2 FP: -2; GLD-1 RNA inh: 30; C-LANA FP: 9; eLon inh: -8

Results for COCCOc1ccc(C(F)(F)F)cc1NC(=O)COC(=O)c1cc([N+](=O)[O-])ccc1N1CCOCC1 ?
BCLXL inh: -1; MCL1-BIM inh: -1; Keap1 Nrf2 FP: -1; GLD-1 RNA inh: 3; C-LANA FP: -3; eLon inh: 0

Results for CN(C)S(=O)(=O)c1cccc(NC(=O)COC(=O)c2c[nH]c(=O)[nH]c2=O)c1 ?
BCLXL inh: 3; MCL1-BIM inh: 0; Keap1 Nrf2 FP: 1; GLD-1 RNA inh: 8; C-LANA FP: 0; eLon inh: -3

Results for O=C(O)c1cc(O)c2c(c1)[C@H]([C@H]1c3cc(C(=O)O)cc(O)c3C(=O)c3c(O[C@@H]4O[C@H](CO)[C@@H](O)[C@H](O)[C@H]4O)cccc31)c1cccc(OC3O[C@H](CO)[C@@H](O)[C@H](O)[C@H]3O)c1C2=O (stereo partly specified) ?
BCLXL inh: 94*; MCL1-BIM inh: 110*; Keap1 Nrf2 FP: -3; GLD-1 RNA inh: 29; C-LANA FP: 14; eLon inh: 3

How did C[C@H](CO)N1C[C@H](C)[C@H](CN(C)Cc2cccc(C(F)(F)F)c2)OCc2ccccc2-c2c(n(C)c3ccccc23)C1=O do in these assays?
eLon inh: -1

What do the screens show for `CCC/C=N/NC(=O)C1COc2ccccc2O1` (stereo unspecified)?
BCLXL inh: 98*; MCL1-BIM inh: 2; Keap1 Nrf2 FP: 4; GLD-1 RNA inh: 9; C-LANA FP: -1; eLon inh: 6

How did Cc1ccc(Cn2nc3c4cc(F)ccc4n(Cc4ccc(F)cc4)cc-3c2=O)cc1 do in these assays?
Keap1 Nrf2 FP: -1; C-LANA FP: 1; eLon inh: -4
